Source: ChEMBL document CHEMBL3433997, “St. Jude Leishmania screening dataset” (2016)

What was measured:
Assay type in all cases: functional
[1] = target: Solute carrier family 2, facilitated glucose transporter member 1 (Homo sapiens) (UniProt P11166); assay: ST_JUDE_LEISH: Cytotoxicity at 2uM final concentration against transgenic Leishmania Mexicana promastigotes LmGLUT1 that are glucose transport deficient and complemented with the human glucose transporter GLUT1. Activity is measured by DNA content using SYBR green in vitro
Solute carrier family 2, facilitated glucose transporter member 1 (Homo sapiens), sequence (P11166 whole entry): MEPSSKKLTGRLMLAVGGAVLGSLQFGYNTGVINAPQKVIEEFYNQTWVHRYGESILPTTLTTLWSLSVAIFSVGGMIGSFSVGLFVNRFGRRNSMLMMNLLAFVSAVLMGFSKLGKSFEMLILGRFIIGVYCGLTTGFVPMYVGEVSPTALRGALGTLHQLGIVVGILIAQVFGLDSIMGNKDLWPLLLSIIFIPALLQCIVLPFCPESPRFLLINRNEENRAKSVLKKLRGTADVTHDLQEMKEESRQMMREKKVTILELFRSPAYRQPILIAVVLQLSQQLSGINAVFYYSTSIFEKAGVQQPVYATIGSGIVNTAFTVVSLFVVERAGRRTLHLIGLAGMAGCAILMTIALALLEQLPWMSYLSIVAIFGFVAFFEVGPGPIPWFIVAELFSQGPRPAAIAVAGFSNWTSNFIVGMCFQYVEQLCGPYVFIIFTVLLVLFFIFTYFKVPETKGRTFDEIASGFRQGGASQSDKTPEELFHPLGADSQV

[2] = target: Hexose transporter 1 (Plasmodium falciparum) (UniProt O97467); assay: ST_JUDE_LEISH: Cytotoxicity at 2uM final concentration against transgenic Leishmania Mexicana promastigotes LmPfHT that are glucose transport deficient and complemented with the Plasmodium falciparum hexose transporter. Activity is measured by DNA content using SYBR green in vitro
[3] = target: Glucose transporter (Leishmania mexicana) (UniProt O61059); assay: ST_JUDE_LEISH: Cytotoxicity at 2uM final concentration against transgenic Leishmania Mexicana promastigotes LmGT2 that are glucose transport deficient and complemented with the L. Mexicana glucose transporter 2. Activity is measured by DNA content using SYBR green in vitro

Row | SMILES | inhibition [1] | inhibition [2] | inhibition [3]
1 | CCCCN(CCCC)Cc1cc(Nc2ccnc3cc(Cl)ccc23)ccc1O | 4.85% | 8.01% | 4.18%
2 | Cc1cccc2nc(C(=O)Nc3nc(CN4CCC(C)CC4)cs3)cn12 | -0.22% | -1.59% | 1.62%
3 | COc1cc(/C=C/C(=O)NCC(CCNc2cc(=O)c3ccccc3[nH]2)NCc2cc(Br)cc(Br)c2)cc(OC)c1 (centres undefined) | 2.85% | 3.71% | 2.37%
4 | C[C@@H](NC(=O)c1nn(-c2ccc(Cl)cc2)c(=O)c2ccccc12)C(C)(C)C | 1.61% | 1.12% | 0.85%
5 | CC1(C)CCC(C)(C)c2c1ccc(C1CCN(CCCCNC(=O)c3ccc(-c4ccc(C#N)cc4)cc3)CC1)c2O | 0.66% | 0.22% | 0.63%
6 | O=C(/C=C/c1ccc(Cl)c(Cl)c1)NCCCCCN1CCCC(CNC(=O)c2sc3ccccc3c2Cl)C1 (centres undefined) | -1.59% | -2.38% | 1.79%
7 | Cc1ccc(NCC(=O)Nc2ccc(F)c(Cl)c2)cc1S(=O)(=O)N1CCOCC1 | 2.54% | 1.86% | 0.32%
8 | Cc1[nH]n(-c2cccc(Cl)c2)c(=O)c1-c1ccc(Cl)cc1 | -3.78% | -2.18% | -2.07%
9 | c1ccc(-c2n[nH]cc2Nc2ccnc3ccccc23)nc1 | 5.35% | 3.76% | 3.97%
10 | OC(CNCc1ccco1)Cn1c2ccc(Br)cc2c2cc(Br)ccc21 (centres undefined) | 5.15% | 3.41% | 2.56%
11 | CN(C)Cc1ccc(-c2ccc3c(Nc4ccc(Oc5ccccn5)cc4)ccnc3c2)o1 | 0.08% | 4.31% | 2.19%
12 | O=C(Nc1cccc(-c2nn3ccccc3c2-c2ccnc(Nc3ccc(Cc4ccncc4)cc3)n2)c1)c1c(F)cccc1F | 12% | 17.3% | 13.2%
13 | COCCN1CCC(N(Cc2ccc(-c3ccc(C(F)(F)F)cc3)cc2)C(=O)Cn2c(CCc3cccc(F)c3F)cc(=O)c3c2CCC3)CC1 | -2.35% | -0.63% | -2.32%
14 | O=C(N[C@@H](Cc1ccccc1)[C@H](O)CNC1CCOCC1)c1cc(C2CCCC2)cc(N2CCCCS2(=O)=O)c1 | 3.67% | 3.81% | 4.01%
15 | O=S(=O)(NCCN1CCCC1)c1ccc(-c2cccc(CNCc3ccccc3)c2)s1 | -2.31% | -2.12% | -2.89%
16 | CC1(C)N=C(N)N=C(N)N1c1cccc(Cl)c1 | 0.67% | -0.19% | 2.95%
17 | CN1CCN(CC(O)CNC(=O)Nc2ccc(Br)cc2)CC1 (centres undefined) | 3.01% | 3.45% | -0.7%

Row | SMILES | inhibition [1] | inhibition [2] | inhibition [3]
18 | O=C(NC1CCCc2ccccc21)[C@@H]1CCCN1C(=O)c1ccc(O)c(-c2ccc(Cl)c(Cl)c2)c1 (some centres undefined) | 0.06% | -0.61% | -0.01%
19 | O=C(Nc1ccc(F)c(Cl)c1)NC1CCN(c2ccnc3cc(Cl)ccc23)C1 (centres undefined) | 6.4% | 6.38% | 8.81%
20 | COc1cccc(C(=O)NCCOc2ccccc2)c1Oc1ccccc1 | 5.14% | 5.7% | 5.15%
21 | N=C1NC(=O)C(=Cc2cn(-c3ccccc3)nc2-c2cccc(S(=O)(=O)N3CCCC3)c2)S1 | 8.5% | 6.98% | 7.82%
22 | COc1ccccc1C(C)NCC(=O)Nc1cccc(C(=O)Nc2cccc(C(F)(F)F)c2)c1 (centres undefined) | 3.9% | -0.5% | 4.16%
23 | Cc1cc(CNCCCCCCNCc2cccc([N+](=O)[O-])c2)ccc1O | 10.5% | 9.56% | 9.64%
24 | Cc1cc(NC(=O)Nc2cccc(C#N)c2)c2ccccc2n1 | 4.37% | 4.11% | 3.04%
25 | CC1=C(C(=O)Nc2cc3cn[nH]c3cc2F)C(c2cccc(NS(C)(=O)=O)c2)CC(=O)N1 (centres undefined) | 2.54% | 1.97% | 2.34%
26 | COc1ccc(Cl)cc1N1CCN(CCCNC(=O)c2ccc(-c3nc4cnccc4[nH]3)c(Br)c2)CC1 | 0.19% | -0.19% | -0.85%
27 | Clc1ccc(C=NN=c2cc[nH]c3ccccc23)cc1 | 9.89% | 8.46% | 6.25%
28 | COc1ccc2c(c1)CCN(CCN1CCC(CNC(=O)c3ccc(-c4ccc(C#N)cc4)cc3)CC1)C2 | -0.11% | 1.19% | 2.22%
29 | Cc1ccc(C(=O)NC2CCN(CCNC(=O)Nc3cc(C)nc4ccccc34)CC2)cc1 | -1.56% | 0.53% | -1.45%
30 | COCCCn1c(=N)c(C(=O)NCCc2ccc(OC)cc2)cc2c(=O)n3cccc(C)c3nc21 | 4.69% | 5.42% | 8.16%
31 | Cc1cc(=NN=Cc2ccccc2Cl)c2cccc(C)c2[nH]1 | 3.87% | 2.32% | -1.14%
32 | COc1ccc2nccc([C@@H](O)CN3CCC(NC(=O)c4ccc(Cl)c(OC)c4)CC3)c2c1 | 4.62% | 7.71% | 0.22%
33 | O=C(Nc1ccc2c(c1)CN(Cc1ccc(N3CCCC3)o1)CCC2)c1cncs1 | 1.6% | 1.62% | -0.45%
